Compounds with a hit are over-represented: about 2.8% of the library has one in this group of screens.
HIF-2a block – HIF-2a reporter inhibitors, primary screen, luminescence, 786-0 RCC cells; 786-0 RCC cells HIF-2a reporter, luciferase luminescence, overnight; 360,000 tested, 0.72% active; AID 624352, 2012; inhibition, % at 18.8 µM;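 active = inhibition of the luminescence signal of 40% or more relative to plate controls, in a single-dose primary screen at 18.75 µM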
Shn3 3UTR inh – reduction of Shn3 3'UTR firefly luciferase signal, primary screen, Schnurri-3 inhibitor project, cell-based, Clone20 osteoblasts, set 2; AID 588674, 2011; Clone20 osteoblast Shn3 3'UTR firefly luciferase, 24 h; inhibition, % at 12.5 µM; 360,000 tested, 0.52% active;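 active = mean inhibition of at least 75% with every replicate also reaching 75%; inconclusive = mean inhibition at least 75% but some replicate below; inactive = mean inhibition below 75%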
KKLEB cytotox – cytotoxicity in KKLEB CF airway cells, primary screen, cytotoxicity control for CF NF-kB inhibitor project, cell-based, uHTS, fluorescence assay plates; KKLEB CF airway cells viability, ATPlite luminescence, overnight; stronger effect = lower value; cells stimulated with P. aeruginosa culture filtrate; 360,000 tested, 0.36% active; activity change (cytotoxicity), % at 5 µM;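 active = corrected activity change at or below -50% at 5 µM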
CF NFkB block – inhibitors of PAF-induced NF-kB signaling, primary screen, cell-based, GFP fluorescence, uHTS; AID 588850, 2011; 360,000 tested, 0.86% active; inhibition, % at 5 µM; KKLEB NF-kB-GFP reporter, GFP fluorescence overnight;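 active = at least 50% inhibition at 5 µM, scaled per plate between neutral and stimulator controls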;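 note: PAF is a Pseudomonas aeruginosa culture filtrate used as stimulus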
Peg3 prom inh – Peg3 promoter-driven luciferase inhibitors, primary screen, cell-based, HeLa, luciferase luminescence; HeLa PEG-Prom luciferase reporter, overnight; AID 588405, 2011; 360,000 tested, 1.7% active; inhibition, % at 20 µM;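 active = inhibition of at least 50% at 20 µM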
MITF TRPM1 inh – inhibitors of MITF-dependent TRPM1 promoter reporter, primary screen, cell-based, SK-MEL-5, single point, luciferase. SK-MEL-5 TRPM1 promoter luciferase, 24 h. inhibition, % at 12.5 µM. 330,000 tested, 0.83% active. AID 488899, 2010;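 active = mean inhibition across replicates of 60% or more, whatever share of single replicates reaches that level; inconclusive = some that reach 60%, reason not given; inactive = mean inhibition across replicates below 60%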
Mdm2 MdmX conf – retested Mdm2-MdmX interaction blockers, confirmation, cell-based, luminescence, single concentration, set 2. inhibition, % at 8 µM. shares compounds with HIF-2a block. SaOS-2 split-luciferase Mdm2/MdmX complementation. 740 tested, 99% active;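 active = mean inhibition of the luminescence signal across two replicates at or above 26 percent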
Target sequence (O15151 whole entry, looked up): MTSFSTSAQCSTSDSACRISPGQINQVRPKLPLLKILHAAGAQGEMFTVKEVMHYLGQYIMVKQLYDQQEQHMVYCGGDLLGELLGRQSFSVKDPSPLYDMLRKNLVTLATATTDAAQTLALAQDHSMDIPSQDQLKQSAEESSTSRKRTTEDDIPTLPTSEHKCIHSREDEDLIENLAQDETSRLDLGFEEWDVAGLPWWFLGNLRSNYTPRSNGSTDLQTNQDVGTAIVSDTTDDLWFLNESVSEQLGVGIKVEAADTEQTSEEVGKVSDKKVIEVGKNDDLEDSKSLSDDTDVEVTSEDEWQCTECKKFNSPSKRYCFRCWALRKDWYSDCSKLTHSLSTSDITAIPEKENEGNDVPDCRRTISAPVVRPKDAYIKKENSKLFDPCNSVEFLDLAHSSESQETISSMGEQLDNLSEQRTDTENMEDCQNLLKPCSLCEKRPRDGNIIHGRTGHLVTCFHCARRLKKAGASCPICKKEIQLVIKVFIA
Target sequence (Q00987 whole entry, looked up): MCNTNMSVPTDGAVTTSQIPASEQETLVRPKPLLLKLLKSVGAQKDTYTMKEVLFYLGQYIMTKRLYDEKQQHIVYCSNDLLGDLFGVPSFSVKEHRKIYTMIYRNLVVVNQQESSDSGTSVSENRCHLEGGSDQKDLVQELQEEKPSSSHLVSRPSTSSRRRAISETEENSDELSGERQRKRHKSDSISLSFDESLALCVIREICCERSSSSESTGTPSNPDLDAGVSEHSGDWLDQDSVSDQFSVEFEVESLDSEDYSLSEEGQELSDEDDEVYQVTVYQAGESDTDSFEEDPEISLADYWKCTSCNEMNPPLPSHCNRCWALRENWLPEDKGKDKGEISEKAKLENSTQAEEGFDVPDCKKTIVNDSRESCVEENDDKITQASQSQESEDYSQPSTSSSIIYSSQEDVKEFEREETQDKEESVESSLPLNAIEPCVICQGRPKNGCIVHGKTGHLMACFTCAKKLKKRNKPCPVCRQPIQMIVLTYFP
HIF-2a inh conf – HIF-2a reporter inhibitor retest, confirmation, luminescence, 786-0 RCC cells | shares compounds with HIF-2a block | HIF-2a luciferase reporter luminescence, overnight | inhibition, % at 18.8 µM | 1,800 tested, 56% active | AID 651580, 2012;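 active = mean inhibition across four replicates of at least 40 percent at the single tested concentration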
HIF-1a cs – HIF-1a luciferase reporter signal reduction – MiaPaCa-2 cells, single concentration, counter-screen for HIF-2a inhibitor project, confirmation; 1,800 tested, 72% active; shares compounds with HIF-2a block; MiaPaCa-2 HIF-1a luciferase reporter, desferoxamine, overnight; AID 651589, 2012; inhibition, % at 18.8 µM;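 active = mean inhibition of the reporter signal across four replicates at the single tested dose of 50% or more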
A number is an active result; 0 = inactive; ? = inconclusive; - = no result shown.

SMILES | HIF-2a block | Shn3 3UTR inh | KKLEB cytotox | CF NFkB block | Peg3 prom inh | MITF TRPM1 inh | HIF-2a inh conf | HIF-1a cs | others
Cc1cc(C)c2sc(N(CCCN(C)C)C(=O)c3ccc(S(=O)(=O)N4CCc5ccccc5C4)cc3)nc2c1 | 63 | 0 | -78 | 0 | 96 | 89 | 57 | 100
CC(C)(C)NC(=O)C(c1ccc(-c2ccccc2)cc1)N(C[C@H]1CC[C@@H]([C@@H]2CC[C@H](CO)O2)O1)C(=O)c1ccc(C(C)(C)C)cc1 (stereo partly drawn) | 0 | 0 | 0 | 0 | 0 | 0 | - | -
CC1(C(=O)NCc2ccccc2)CN(S(C)(=O)=O)CC(=O)N1C1CC1 (stereo not drawn) | 0 | - | - | - | - | - | - | -
O=C(O)c1cc(N2C(=O)C3CC=CCC3C2=O)ccc1NCc1cccnc1 (stereo not drawn) | 0 | 0 | 0 | 0 | 0 | 0 | - | -
CCCn1nc([N+](=O)[O-])c(C(C#N)c2nc3ccccc3s2)c(Cl)c1=O (stereo not drawn) | 52.3 | 0 | -55.0 | 0 | 0 | 0 | - | - | Mdm2 MdmX conf=100.2
CC(=NNC(=S)N1CCCCCC1)c1cccc2cccnc12 | 0 | ? | 0 | 0 | 0 | 0 | - | -
Cc1cc(C)c(C(=O)N2CCC(N3CCC(C(=O)NC(C)C)CC3)CC2)o1 | 0 | 0 | 0 | 0 | 0 | 0 | - | -
O=S(=O)(/C(=C\c1ccc(C(F)(F)F)cc1)c1nc2ccccc2[nH]1)c1ccccc1 | 84.5 | 92.8 | -67.6 | 86.0 | 104.8 | 97.1 | 97.6 | 107.4
CC1CCN(CCCNC(=O)c2ccc3c(Cl)c4c(nc3c2)CCCC4)CC1 | 0 | 0 | 0 | 0 | 0 | 0 | - | -
CCS(=O)(=O)c1ncc(Cl)c(C(=O)Nc2ccc(S(=O)(=O)N(C)c3ccccc3)cc2)n1 | 95 | 99 | -97 | 82 | 102 | 98 | 99 | 99 | Mdm2 MdmX conf=103
Cc1ccc(C(=O)NC(=S)Nc2ccc(-c3cc4ccccc4oc3=O)cc2)c(C)c1 | 81.1 | 0 | 0 | 0 | 0 | 0 | 76.5 | 56.2
Cc1cc(C)c(C(=O)/C=C/c2cccc3ccccc23)c(=O)[nH]1 | 85 | 0 | 0 | 0 | 96 | 87 | 92 | 105 | Mdm2 MdmX conf=103
COc1ccc(/C=C/c2nc3ccccc3c(=O)o2)cc1 | 42.8 | 0 | 0 | 0 | 0 | 0 | 0 | 88.9
CC(C)C(C(=O)OCC(=O)c1ccccc1)N1C(=O)C2C3C=CC(C3)C2C1=O (stereo not drawn) | 0 | 0 | 0 | 0 | 0 | 0 | - | -
Cc1ccc(C)c(OCCn2cc(C(=O)O)c3ccccc32)c1 | 0 | 0 | 0 | 0 | 0 | 0 | - | -
Cc1cc(C(=O)Nc2ccccc2N2CCOCC2)ccc1[N+](=O)[O-] | 0 | 0 | 0 | 0 | 0 | 0 | - | -
Cc1cc2[nH]c3c4ccccc4nc(C)c3c2cc1C | 92 | 0 | -68 | 0 | 106 | 86 | 0 | 105
CCOc1ccc2nc(C)cc(Nc3ccc4c(c3)OCCO4)c2c1 | 45.4 | 0 | 0 | 0 | 87.6 | 0 | 0 | 0
COc1ccc(CCNC(=O)C2CCC(C(C)(C)C)CC2)cc1OC (stereo not drawn) | 0 | 0 | 0 | 0 | 0 | 0 | - | -
CCOc1ccc(/C=N/N2C(=O)C(CC(=O)Nc3ccc(F)cc3F)SC2=NC)cc1OC (stereo not drawn) | 49 | 0 | 0 | 0 | 0 | 0 | 0 | 0
C#CCOCCOCCOCCNc1nc(N2CCN(C(=O)CCCCCCCCCCNC(=O)Cn3cc(C[C@@H](C)O)nn3)CC2)nc(N2CCN(C(=O)CCCCCCCCCCNC(=O)Cn3cc(C[C@@H](C)O)nn3)CC2)n1 | 0 | 0 | 0 | 0 | 0 | 0 | - | -
C=CS(=O)(=O)N(Cc1ccccc1)[C@H](CO)CC(C)C | 0 | 0 | 0 | 0 | 0 | 0 | - | -
CN1CCN(S(=O)(=O)c2ccc3c(c2)oc(=O)n3C)CC1 | 0 | 0 | 0 | 0 | 0 | 0 | - | -
Cc1cccc(Cn2ncc(Cl)c(Cl)c2=O)c1 | 0 | 0 | 0 | 0 | 0 | 0 | - | - | Mdm2 MdmX conf=103
O=C(NNC(=O)c1ccccc1OCc1ccc(F)cc1)c1ccccc1O | 0 | 0 | 0 | 0 | 0 | 0 | - | -
SMILES | HIF-2a block | Shn3 3UTR inh | KKLEB cytotox | CF NFkB block | Peg3 prom inh | MITF TRPM1 inh | HIF-2a inh conf | HIF-1a cs | others
COc1ccc(N(C(=O)CCl)C(C(=O)NCCc2ccccc2)c2cccs2)cc1Cl (stereo not drawn) | 94.8 | ? | -104.2 | 89.3 | 102.1 | 85.6 | 99.1 | 102.9
Cc1cccc2sc(N(CCCN(C)C)C(=O)c3ccc(S(=O)(=O)N4CCc5ccccc5C4)cc3)nc12 | 0 | 0 | 0 | 0 | 0 | 0 | - | -
CC(C)N(C)Cc1nnnn1CC(=O)N(C)Cc1ccc(F)cc1 | 0 | 0 | 0 | 0 | 0 | 0 | - | -
O[C@@H]([C@H](O)[C@H](O)CBr)[C@H](O)CBr | 0 | 0 | 0 | 0 | 0 | 0 | - | -
Cc1ccc(/C=C/C(=O)c2ccc([N+](=O)[O-])o2)cc1 | - | - | - | - | - | - | - | - | Mdm2 MdmX conf=103
CCN1CCN(C2=C(NS(=O)(=O)c3ccc(NC(C)=O)cc3)C(=O)c3ccccc3C2=O)CC1 | 0 | 0 | 0 | 0 | 0 | 0 | - | -
Cc1cc(Nc2ccc([N+](=O)[O-])cc2)c2ccccc2n1 | 0 | 0 | 0 | 0 | 0 | 0 | - | - | Mdm2 MdmX conf=103.0
NNC(=O)c1cccc(COc2ccc3c(c2)CCC3)c1 | 68.4 | 0 | 0 | 0 | 0 | 0 | 52.5 | 0
COc1ccc(C(=O)c2c(C(F)(F)F)oc3c2C(=O)c2ccccc2C3=O)cc1 | 0 | 97.2 | -82.6 | 88.4 | 99.4 | 104.9 | - | - | Mdm2 MdmX conf=97.2
O=C(O)c1cccc(C(=O)Nc2cccc(NC(=O)C3CCCO3)c2)c1 (stereo not drawn) | 48.5 | 0 | 0 | 0 | 0 | 0 | 47.8 | 0
CCn1c(SCC(=O)Nc2oc(-c3ccccc3)c(-c3ccccc3)c2C#N)nnc1-c1cc(OC)cc(OC)c1 | 0 | 0 | 0 | 0 | 0 | 0 | - | -
Cc1ccccc1CN1CCN(c2ccc(S(=O)(=O)N3CCCC3)cn2)CC1 | 0 | 0 | 0 | 0 | 0 | 0 | - | -
Cc1ccc2nc(N(CCCN(C)C)C(=O)c3ccc(S(=O)(=O)N4CCc5ccccc5C4)cc3)sc2c1 | 88 | 0 | 0 | 0 | 101 | 76 | 43 | 99
CN(C(=O)c1cc(S(=O)(=O)N2CCCCC2)c[nH]1)C1CCCCC1 | 0 | 0 | 0 | 0 | 0 | - | - | -
CCN(c1ccccc1)S(=O)(=O)c1ccc(NC(=O)c2nc(S(C)(=O)=O)ncc2Cl)cc1 | 92 | 98 | -101 | 102 | 108 | 100 | - | - | Mdm2 MdmX conf=102
Cc1ccc(C)c(C(=O)Cn2ncc(Cl)c(Cl)c2=O)c1 | 86 | 0 | 0 | 0 | 109 | 75 | 0 | 104
CN(C)CCCN(C(=O)c1ccc(S(=O)(=O)N2CCc3ccccc32)cc1)c1nc2ccc(F)cc2s1 | 0 | 0 | 0 | 0 | 0 | 0 | - | -

Bioassay records (PubChem)
